# Data published in ChEMBL document CHEMBL3988442, “University of Dundee, Small-Polar-MMV Screening Library” (2021).
# About 13,000 (27%) of roughly 48,000 compounds showed an effect of 50% or more. The list shows a part of the results.
# Tested on: Wolbachia pipientis
# Assay: Anti-Wolbachia Cell-Based Screen
# Type: functional
# Design: scale not given: in the data most compounds retested in dose-response had high values
# Settings: 5 µM
row,SMILES,Percent Effect [%]
1,CC(c1ccccc1)N(C)C(=O)CN1CCCc2cccc(F)c21 (stereo not given),5.525
2,COc1cccc(CNC2CCc3ccc(C)cc32)n1 (stereo not given),12.65
3,Cc1cc(C(=O)N2CCN(c3nc4c(F)cccc4s3)CC2)no1,123.7
4,Cc1noc(C)c1C(=O)NCC(C)N1CCc2ccccc21 (stereo not given),136.7
5,Cc1ccc(-c2nc(CC(=O)NCC3CCOC3)cs2)o1 (stereo not given),7.713
6,COCCN1C[C@@H]2CN(Cc3ccc(C)s3)CCC[C@]2(C(=O)O)C1.O=C(O)C(F)(F)F.O=C(O)C(F)(F)F,111.2
7,COc1ccc(N2CCC(N3CCOC(C(F)(F)F)C3)CC2)cc1 (stereo not given),26.01
8,CC(O)CN(CC(=O)NC(=O)NCC(F)(F)F)c1ccccc1 (stereo not given),-9.09
9,CCc1nnnn1Cc1csc(N(C)C(C)=O)n1,97.38
10,Brc1ccc(C2(NCc3noc(C4CC4)n3)CCC2)cc1,4.263
11,c1cnc(N2CCC(C3CCN(CCCn4cccn4)C3)CC2)nc1 (stereo not given),5.409
12,CCOC1COC2(CCN(S(=O)(=O)c3ccc(F)cc3)CC2)C1 (stereo not given),-48.73
13,CN(CC(=O)N1CCCC1)C(=O)c1ccccc1Nc1ccccc1,-0.554
14,CNc1nc(CNC(=O)Nc2cccc(F)c2)cs1,-0.1987
15,CCn1cnnc1CNC(=O)N1CCCN(C(C)=O)CC1,-5.792
16,Cc1nc(C)c2c(n1)CCN(C(=O)C1(C#N)CC1)CC2,-4.604
17,COc1ccccc1CC1CCCN(CC(=O)N2CCOCC2)C1 (stereo not given),1.243
18,N#Cc1cc(N2CCC(S(N)(=O)=O)CC2)c2ccccc2n1,-5.494

row,SMILES,Percent Effect [%]
1,CC(C)NC(=O)[C@H]1C[C@@H]2[C@@H](C1)OCCN2Cc1cnn(C)c1.O=C(O)C(F)(F)F,-20.9
2,CN(C)c1nc(N)nc(CSCCC(=O)Nc2cccc(Cl)c2)n1,5.106
3,O=C(C1CC1)N1Cc2[nH]nc(COCc3cccnc3)c2C1.O=C(O)C(F)(F)F.O=C(O)C(F)(F)F,96.05
4,Cc1ncsc1C(=O)N1CCCC(c2cc(C(F)F)n3ncnc3n2)C1 (stereo not given),110.2
5,Cn1cc(CN2CCOC3(CCCN(C(=O)c4ccco4)C3)C2)cn1.O=C(O)C(F)(F)F (stereo not given),-10.52
6,Cc1ccc(C(NC(=O)C2CC2)c2cccc(S(C)(=O)=O)c2)cc1 (stereo not given),85.76
7,COCC(C)N(C)C(=O)CCc1c(C)nc2c(C#N)cnn2c1C (stereo not given),-1.234
8,COc1ccccc1-c1cc(C(=O)Nc2nc[nH]n2)[nH]n1,103.1
9,CCOC(=O)C1(CCOC)CCN(Cc2nccn2CC)CC1,-7.374
10,COCCC(=O)NC(C)(C(N)=O)c1cccc(Cl)c1 (stereo not given),111.9
11,CC(O)CN1CCN(C(=O)c2cc3ccccc3n2C)CC1 (stereo not given),80.19
12,CCNc1ncc(C(=O)N(C)CCc2nc3cc(Cl)ccc3[nH]2)cn1,-2.741
13,Cc1n[nH]c(=O)c2c(NC(=O)CN3CCC(C)CC3)oc(C)c12,8.431
14,CCc1nc(CN2CCCC(NCc3cnn(C(C)(C)C)c3)C2)no1 (stereo not given),-2.673
15,CSc1cccc(CN2CCC(CCC(=O)NCCN(C)C)CC2)c1,-5.054
16,COC(=O)c1cccc2nc([C@H]3CCN(C4CCN(C)CC4)C3)oc12,-2.242
17,Cc1ncc2c(n1)CN(CC(=O)Nc1ccncc1)CC2,3.82
